# Activity calls are given as the source filed them. Unless noted, the rule behind the calls is not given here.
# Assays:
# [1] = A549 cell viability effects, profiling panel, calcein-AM fluorescence, 48 h, basal (AID 1162); settings: higher = more signal; note: test concentration not given here
# [2] = adipocyte viability effects, profiling panel, cell-based, 3T3-L1 adipocytes, calcein-AM fluorescence, 48 h, basal (AID 1163); settings: 3T3-L1 adipocytes viability, higher = more signal; note: test concentration not given here
# [3] = HepG2 cell viability effects, profiling panel, calcein-AM fluorescence, 48 h, basal (AID 1164); settings: higher = more signal; note: test concentration not given here
# [4] = MM1S cell viability effects, profiling panel, calcein-AM fluorescence, 48 h, basal (AID 1165); settings: higher = more signal;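 note: viability of MM1S multiple myeloma cells under basal unstimulated conditions; test concentration not given here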
# [5] = basal RPMI8226 viability, no added stimulus, profiling panel, cell-based, calcein-AM fluorescence, 48 h, PK04 Diversity Set (AID 1166); settings: RPMI8226 myeloma viability, higher = more signal;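 note: cells grown under basal conditions without added stimulus; test concentration not given here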
# [6] = basal HepG2 mitochondrial membrane potential changes, profiling panel, cell-based, JC-1 fluorescence, 24 h, 100 nL compound (AID 1167); settings: higher = more signal; note: test concentration not given here
# [7] = basal 3T3-L1 adipocyte mitochondrial potential changes, profiling panel, cell-based, JC-1 fluorescence, 3T3-L1 adipocytes, 24 h, 100 nL compound (AID 1168); settings: JC-1 mitochondrial fluorescence, higher = more signal, called active from +8 up or from −8 down; note: test concentration not given here
# [8] = basal RPMI8226 mitochondrial membrane potential changes, profiling panel, cell-based, JC-1 fluorescence, 24 h, 100 nL compound (AID 1169); settings: RPMI8226 myeloma, JC-1 mitochondrial potential fluorescence, higher = more signal; note: test concentration not given here
# [9] = basal MM1S mitochondrial membrane potential changes, profiling panel, cell-based, JC-1 fluorescence, 24 h, 100 nL compound (AID 1170); settings: higher = more signal; note: test concentration not given here
# [10] = A549 lung cancer cell viability effects, profiling panel, resazurin fluorescence, 24 h, PK04 Diversity Set (AID 1171); settings: higher = more signal, called active from +8 up or from −8 down; note: test concentration not given here
# [11] = HepG2 liver cancer cell viability effects, profiling panel, resazurin fluorescence, 24 h, PK04 Diversity Set (AID 1172); settings: higher = more signal; note: test concentration not given here
# [12] = basal S. cerevisiae growth modulation, no modifier, primary screen, OD600, strain BY4716, 24 h, basal condition (AID 1173); settings: OD600, 24 h, higher = more signal, called active from +8 up or from −8 down
# [13] = MM1S myeloma cell viability, profiling panel, resazurin fluorescence, basal, 24 h, PK04 Diversity Set (AID 1174); settings: higher = more signal, called active from +8 up or from −8 down;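 note: MM1S multiple myeloma cell line; test concentration not given here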
# [14] = biological target: Dihydroorotate dehydrogenase (quinone), mitochondrial (Plasmodium falciparum (isolate 3D7)) (UniProt Q08210); assay: PfDHODH enzyme inhibitors, primary screen, biochemical, C-terminal His tag, absorbance 600 nm (AID 1175); settings: DCIP absorbance 600 nm, higher = more signal, called active from +8 up or from −8 down;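 note: recombinant parasite enzyme with a five histidine tag at its C terminus; test concentration not given here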
# [15] = P. aeruginosa biofilm formation inhibitors, primary screen, strain PAO1, LB-PBS medium, absorbance 600 nm (AID 1176); note: test concentration not given here; settings: P. aeruginosa PAO1 growth/biofilm, A600, 12 h; higher = more signal
# [16] = S. cerevisiae RM11-1a growth modifiers, primary screen, strain RM11-1a, OD600, basal, 24 h (AID 1177); settings: OD600, 24 h, higher = more signal, called active from +8 up or from −8 down;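 note: cultures grown under basal conditions with no added stressor; test concentration not given here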
# [17] = E. coli acrAB mutant growth effects, primary screen, E. coli filamentation inducers, strain DRC39, OD650, 24 h (AID 1178); settings: higher = more signal, called active from +8 up or from −8 down;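 note: growth measured as culture turbidity by optical density at 650 nm; test concentration not given here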
# [18] = E. coli acrAB mutant growth effects, primary screen, E. coli filamentation inducers, strain DRC39, OD650, 48 h (AID 1179);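 note: screen aims at cell division blockers that make cells filament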; settings: E. coli DRC39 delta-acrAB growth, higher = more signal, called active from +8 up or from −8 down
# [19] = RPMI8226 myeloma cell viability, profiling panel, resazurin fluorescence, basal, 24 h, PK04 Diversity Set (AID 1180); settings: higher = more signal;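 note: RPMI8826 multiple myeloma cell line at 5000 cells per well; test concentration not given here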
# [20] = biological target: E3 ubiquitin-protein ligase XIAP (Homo sapiens) (UniProt P98170); assay: XIAP binders, primary screen, biophysical, small-molecule microarray, fluorescence 635 nm (AID 1181); settings: small-molecule microarray binding, higher = more signal;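 note: score merges 667 nm emission and signal to noise over triplicate slides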
# Chain of E3 ubiquitin-protein ligase XIAP (Homo sapiens) (P98170 whole entry, looked up): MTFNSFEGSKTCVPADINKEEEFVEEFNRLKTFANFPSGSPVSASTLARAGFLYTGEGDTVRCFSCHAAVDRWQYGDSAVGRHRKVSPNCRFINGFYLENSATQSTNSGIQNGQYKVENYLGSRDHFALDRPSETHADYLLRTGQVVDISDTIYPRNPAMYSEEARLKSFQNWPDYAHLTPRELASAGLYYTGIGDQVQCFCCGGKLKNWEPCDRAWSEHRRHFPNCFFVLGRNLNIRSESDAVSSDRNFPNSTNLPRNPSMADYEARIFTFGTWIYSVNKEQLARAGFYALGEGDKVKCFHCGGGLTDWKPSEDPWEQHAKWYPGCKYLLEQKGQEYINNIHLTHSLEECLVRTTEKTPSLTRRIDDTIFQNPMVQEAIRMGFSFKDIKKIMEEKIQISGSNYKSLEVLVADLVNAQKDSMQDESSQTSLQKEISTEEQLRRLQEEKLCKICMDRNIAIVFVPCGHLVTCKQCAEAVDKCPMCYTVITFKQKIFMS
# Chain of Dihydroorotate dehydrogenase (quinone), mitochondrial (Plasmodium falciparum (isolate 3D7)) (Q08210 whole entry, looked up): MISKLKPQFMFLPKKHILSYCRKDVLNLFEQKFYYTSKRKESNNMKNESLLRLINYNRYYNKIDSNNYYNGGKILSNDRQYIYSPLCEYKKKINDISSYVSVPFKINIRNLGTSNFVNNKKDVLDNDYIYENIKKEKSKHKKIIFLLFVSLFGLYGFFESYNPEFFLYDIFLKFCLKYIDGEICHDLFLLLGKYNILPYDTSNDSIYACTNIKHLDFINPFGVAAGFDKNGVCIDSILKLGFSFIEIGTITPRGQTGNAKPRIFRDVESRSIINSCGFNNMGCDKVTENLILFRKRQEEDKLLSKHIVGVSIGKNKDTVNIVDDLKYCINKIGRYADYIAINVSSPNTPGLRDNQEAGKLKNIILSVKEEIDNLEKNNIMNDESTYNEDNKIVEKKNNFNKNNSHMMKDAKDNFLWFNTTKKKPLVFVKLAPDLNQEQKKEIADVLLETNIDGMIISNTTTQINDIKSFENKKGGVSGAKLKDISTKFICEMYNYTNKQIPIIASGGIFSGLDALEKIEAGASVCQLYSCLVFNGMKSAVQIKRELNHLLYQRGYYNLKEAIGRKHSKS
Structure (SMILES),z-score [1],z-score [2],z-score [3],z-score [4],z-score [5],z-score [6],z-score [7],z-score [8],z-score [9],z-score [10],z-score [11],z-score [12],z-score [13],composite z-score [14],z-score [15],z-score [16],z-score [17],z-score [18],z-score [19],composite z-score [20]
N#Cc1ccc(NN2C(C(O)C(c3ccccc3)c3ccccc3)C=CC3C(=O)N(c4ccccc4)C(=O)C32)cc1 (stereo not given),0.825,-1.53,0.361,0.0017,0.103,0.913,-0.435 (inactive),-0.812,-0.379,-0.386 (inactive),-0.554,0.551 (inactive),-1.17 (inactive),0.0998 (inactive),0.35 (inactive),0.826 (inactive),-0.135 (inactive),0.832 (inactive),0.0951,0.0849
CCOC(=O)C[C@H]1[C@H](OC(=O)c2ccc(-c3ccccc3)cc2)[C@@H](NC(=O)Cc2ccc(OC)cc2)c2cc(OCCCO)ccc2N1C(=O)c1ccccc1,-0.137,0.533,-0.42,0.57,-0.432,1.37,-1.03 (inactive),0.0293,-0.102,-0.657 (inactive),-0.616,0.695 (inactive),-0.113 (inactive),0.11 (inactive),-0.252 (inactive),0.87 (inactive),0.303 (inactive),0.339 (inactive),0.0662,0.15
CN(C)CCCCCCNC(=O)[C@@H]1C[C@@H]2C(=O)N[C@@H](Cc3ccccc3)C(=O)N2[C@@H]1c1ccc(O)cc1,-0.58,0.502,-0.948,-1.45,-0.571,-1.15,-1.42 (inactive),-0.00023,0.0429,-1.03 (inactive),-0.591,-0.58 (inactive),-1.09 (inactive),0.0288 (inactive),-0.0059 (inactive),0.179 (inactive),-0.725 (inactive),-1.25 (inactive),-0.974,0.458
COCCOC(=O)N1C(=O)[C@@]2(c3cc(C#CCCO)ccc31)[C@H](C(=O)N1CCCCCCC1)[C@H]1C(=O)O[C@H](c3ccccc3)[C@H](c3ccccc3)N1[C@@H]2c1ccc(OCCO)cc1,0.338,1.74,0.155,-0.284,-1.54,-1.68,-1.47 (inactive),-1.25,-1.02,0.76 (inactive),0.902,0.849 (inactive),0.368 (inactive),0.047 (inactive),1.56 (inactive),2.32 (inactive),-0.0574 (inactive),0.215 (inactive),-2.44,1.06
COC(=O)[C@@]1(Cc2ccc(OC)cc2)[C@H]2c3cc(C(=O)N(C)C)n(Cc4ccccn4)c3C[C@H]2CN1C(=O)c1ccccc1,-0.865,0.626,-0.319,-0.684,-1.31,2.05,-1.46 (inactive),0.155,0.016,-0.793 (inactive),-0.961,1.28 (inactive),-1.24 (inactive),1.02 (inactive),0.976 (inactive),0.607 (inactive),-1.13 (inactive),-0.6 (inactive),-0.838,0.155
C=C(CCCC)/C(=C/C[C@@H](OC(C)=O)c1ccc(OCCO)cc1)c1cnc2ccccc2c1,2.57,0.197,1.12,-1.27,-0.0971,1.65,-0.38 (inactive),-0.364,-1.16,0.775 (inactive),0.54,-0.845 (inactive),-0.267 (inactive),-4.4 (inactive),0.825 (inactive),-0.81 (inactive),1.85 (inactive),1.49 (inactive),0.445,-0.0228
C=CCNC(=O)[C@@H]1[C@H]2C(=O)O[C@H](c3ccccc3)[C@H](c3ccccc3)N2[C@H](c2ccccc2OCCO)[C@@]12C(=O)N(C(=O)OCCOC)c1ccccc12,-0.798,0.955,-1.69,-2.24,-3.37,-0.186,0.149 (inactive),-0.813,-0.287,-2.03 (inactive),-1.59,1.86 (inactive),-1.12 (inactive),0.693 (inactive),2.26 (inactive),3.27 (inactive),0.0191 (inactive),-0.476 (inactive),-1.65,-0.0559
COC(=O)[C@@]1(Cc2ccc(F)cc2)[C@H]2c3cc(C(=O)N(C)C)n(Cc4cc(F)c(F)c(F)c4)c3C[C@H]2CN1C(=O)c1ccccc1,-0.917,-0.147,0.178,-0.711,-1.93,0.345,-1.26 (inactive),-0.803,-1.75,-2.68 (inactive),-2.13,1.56 (inactive),-1.97 (inactive),0.349 (inactive),0.15 (inactive),1.16 (inactive),-0.194 (inactive),0.38 (inactive),-3.47,0.157
CCC[C@@H]1C[C@@]1(CCC)[C@@H](NS(=O)(=O)c1cccc2cccnc12)c1ccc(Cl)cc1,1.54,-1.13,0.112,0.0781,-0.99,3.46,0.112 (inactive),0.137,-0.855,-0.132 (inactive),-0.0373,1.43 (inactive),-0.151 (inactive),0.283 (inactive),0.908 (inactive),1.24 (inactive),-0.251 (inactive),-0.0357 (inactive),-0.0909,0.0999
